From PubChem BioAssay (NCATS)
Inconclusive results are not listed. Active and inactive are the calls of the source. The call rests on the fitted dose curve; in most records, active means well fitted curve in the direction sought with a large enough effect; inconclusive means small, poorly fitted or top-dose-only effect, or another doubt; inactive means no such curve, though single readings can be large; an effect the other way counts as inactive or inconclusive.

What was measured:
[1] = qHTS of pediatric cancer cell lines to identify multiple opportunities for drug repurposing: Primary screen for NB1643 cells (AID 1347099); further: nearly all actives have a fitted effect of over 50% in size
Method in brief: (§1)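 Phenotypic viability qHTS, 48 h compound exposure, CellTiter-Glo luminescence read-out; multi-concentration dosing so that potency and efficacy derive directly from the primary screen's curves.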

[2] = qHTS of pediatric cancer cell lines to identify multiple opportunities for drug repurposing: Primary screen for LAN-5 cells (AID 1347100)
Method in brief: (§2)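 Cells (500-1,000/well) in growth media were settled 5 h at 37 degrees C, then given compounds for 48 h. Viability was read as CellTiter-Glo luminescence. Primary runs used MIPE at 11 points (0.78 nM-46 µM) and NPC at 8 points (0.59 nM-46 µM); follow-ups used 11 points.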

[3] = qHTS of pediatric cancer cell lines to identify multiple opportunities for drug repurposing: Primary screen for BT-12 cells (AID 1347101); further: nearly all actives have a fitted effect of over 25% in size
Method in brief: (§3)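 Cells (500-1,000/well) rested 5 h, then received compounds for 48 h; metabolically active cells were measured by CellTiter-Glo luminescence. Final concentrations spanned up to 46 µM (MIPE, 11-point) or 0.59 nM-46 µM (NPC, 8-point) in primary screens, 11-point in follow-ups.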

[4] = qHTS of pediatric cancer cell lines to identify multiple opportunities for drug repurposing: Primary screen for OHS-50 cells (AID 1347103); further: nearly all actives have a fitted effect of over 40% in size
Method in brief: as §3

[5] = qHTS of pediatric cancer cell lines to identify multiple opportunities for drug repurposing: Primary screen for RD cells (AID 1347104); further: nearly all actives have a fitted effect of over 55% in size
Method in brief: as §1

[6] = qHTS of pediatric cancer cell lines to identify multiple opportunities for drug repurposing: Primary screen for Rh30 cells (AID 1347107); further: nearly all actives have a fitted effect of over 75% in size
Method in brief: as §2

[7] = qHTS of pediatric cancer cell lines to identify multiple opportunities for drug repurposing: Primary screen for MG 63 (6-TG R) cells (AID 1347105); further: nearly all actives have a fitted effect of over 50% in size
Method in brief: as §1

[8] = qHTS of pediatric cancer cell lines to identify multiple opportunities for drug repurposing: Primary screen for control Hh wild type fibroblast cells (AID 1347106); further: nearly all actives have a fitted effect of over 55% in size
Method in brief: as §2

[9] = qHTS of pediatric cancer cell lines to identify multiple opportunities for drug repurposing: Primary screen for Rh41 cells (AID 1347108); further: nearly all actives have a fitted effect of over 70% in size
Method in brief: as §1

[10] = qHTS of pediatric cancer cell lines to identify multiple opportunities for drug repurposing: Primary screen for Rh18 cells (AID 1347102); further: nearly all actives have a fitted effect of over 65% in size
Method in brief: as §2

Measured: Potency
Potency means the concentration at half of the fitted maximal effect.

C[C@H]1CCCC=CC2C[C@H](O)C[C@@H]2[C@H](O)C=CC(=O)O1 (stereo partly specified)
active: [1] 0.001 µM | [2] 0.001 µM | [3] 0.001 µM | [4] 0.001 µM | [5] 0.001 µM
inactive: [6]

O=C(O)COc1ccccc1
inactive: [1] | [3] | [4] | [5] | [7] | [8] | [6] | [9]

COC1=C[C@@H]2[C@@H]3Cc4ccc(OC)c(O)c4[C@]2(CCN3C)CC1=O
inactive: [3] | [10] | [4]
active: [1] 5.9 µM | [9] 3.72 µM

CN1[C@H]2CC(O)C[C@H]1[C@H]1O[C@H]12 (stereo partly specified)
inactive: [8]
active: [1] 20.9 µM | [3] 19.3 µM | [4] 9.68 µM | [5] 33.2 µM | [7] 14.8 µM | [6] 23.5 µM | [9] 23.5 µM

CCOCCOC(C)=O
inactive: [1] | [2] | [10] | [4] | [5] | [7] | [8] | [6] | [9]

Cc1c(C(=O)Nc2cccc(C(F)(F)F)c2)cc(-c2ccccc2)n1CCCN1CCOCC1
active: [1] 23.5 µM | [2] 18.7 µM | [4] 24.3 µM | [5] 18.7 µM
inactive: [8]

N=c1c2c(-c3ccccc3)c(-c3ccccc3)n(Cc3ccccc3)c2ncn1C1CCC(O)CC1 (stereo unspecified)
active: [1] 4.69 µM | [2] 1.05 µM | [3] 6.85 µM
inactive: [8]

CCCCCCCCCC(CC)c1ccc(S(=O)(=O)O)cc1 (stereo unspecified)
inactive: [1] | [3] | [10] | [5] | [7] | [8] | [6] | [9]

Cc1ccccc1-n1c(Cn2cnc3c(N)ncnc32)nc2cccc(C)c2c1=O
active: [1] 0.59 µM | [2] 0.264 µM | [10] 1.05 µM | [4] 0.0611 µM | [5] 2.35 µM | [7] 0.148 µM | [9] 0.59 µM

CC(C)[C@H]1C(=O)N[C@H](CO)Cc2c[nH]c3cccc(c23)N1C
inactive: [1] | [3] | [10] | [5] | [6] | [9]

CCCCOC(=O)c1ccccc1C(=O)OCc1ccccc1
inactive: [1] | [2] | [3] | [5] | [7] | [8] | [6] | [9]

CCOP(=O)(NC(C)C)Oc1ccc(SC)c(C)c1 (stereo unspecified)
inactive: [1] | [2] | [10] | [5] | [7] | [8] | [6] | [9]

c1ccc(CCCN2CCN(CCOC(c3ccccc3)c3ccccc3)CC2)cc1
inactive: [8]
active: [1] 26.4 µM | [2] 29.6 µM | [4] 21.7 µM | [5] 29.6 µM

C=CCON=C(C[C@H]1O[C@@H]2O[C@]3(C)CC[C@@H]4[C@H](C)CC[C@@H]([C@H]1C)[C@@]24OO3)[C@H]1O[C@@H]2O[C@]3(C)CC[C@H]4[C@H](C)CC[C@@H]([C@@H]1C)[C@@]24OO3
active: [1] 0.833 µM | [2] 0.469 µM | [3] 0.344 µM | [4] 0.306 µM | [9] 0.469 µM
inactive: [8] | [6]

O=c1cccc2n1CC1CNC[C@H]2C1
active: [1] 5.9 µM | [2] 2.96 µM | [10] 3.32 µM | [5] 18.7 µM | [9] 11.8 µM

C[C@]12Cc3cn[nH]c3C[C@@H]1CC[C@@H]1[C@H]2CC[C@@]2(C)[C@H]1CC[C@]2(C)O
inactive: [1] | [2] | [3] | [5] | [7] | [8] | [9]

CCC(=O)OC1CCC2C3CCC4=CC(=O)CC[C@@]4(C)C3CC[C@]12C (stereo partly specified)
inactive: [1] | [2] | [3] | [5] | [7] | [8] | [6] | [9]

Cc1c(C(=O)c2cccc3ccccc23)c2cccc3c2n1[C@H](CN1CCOCC1)CO3
active: [1] 11.8 µM | [3] 27.3 µM | [10] 20.9 µM | [4] 13.7 µM | [5] 29.6 µM | [7] 23.5 µM | [9] 20.9 µM

C[C@]12CC[C@H]3[C@@H](CCC4=CC(=O)CC[C@@]43C)[C@H]1CC[C@H]2O
inactive: [1] | [3] | [10] | [5] | [7] | [8] | [6] | [9]

CC(C)(C)C(O)C(Oc1ccc(Cl)cc1)n1cncn1 (stereo unspecified)
inactive: [1] | [3] | [10] | [5] | [8] | [6] | [9]

NC1=NC(=O)N2CC12 (stereo unspecified)
inactive: [1] | [10] | [4] | [7] | [8] | [6] | [9]
active: [3] 21.7 µM

C[C@@H]1CC[C@H]2[C@@H](C)C(=O)O[C@@H]3O[C@@]4(C)CC[C@H]1[C@]32OO4
inactive: [1] | [2] | [10] | [8]

O=C(O)c1cc(Oc2ccc(C(F)(F)F)cc2Cl)ccc1[N+](=O)[O-]
inactive: [1] | [3] | [10] | [4] | [5] | [7] | [8] | [6] | [9]

CC(=O)O[C@@]12CO[C@H]1C[C@H](O)[C@@]1(C)C(=O)[C@H](O)C3=C(C)[C@@H](O)C[C@@](O)([C@@H](OC(=O)c4ccccc4)[C@@H]21)C3(C)C
active: [2] 2.64 µM | [4] 1.72 µM
inactive: [1] | [10] | [8] | [6]

CN(C)[C@@H]1C(=O)C(C(N)=O)=C(O)[C@@]2(O)C(=O)C3=C(O)c4c(O)cccc4[C@@](C)(O)[C@H]3[C@H](O)[C@@H]12
inactive: [1] | [3] | [10] | [4] | [5] | [7] | [8] | [6] | [9]

O=C(O)COc1nc(Cl)c(Cl)cc1Cl
inactive: [1] | [2] | [10] | [4] | [5] | [7] | [8] | [6] | [9]

CC(O)=C(C#N)C(=O)Nc1cc(Br)ccc1Br
active: [1] 1.32 µM
inactive: [3] | [10] | [4] | [5] | [7] | [8] | [6]

CCC1(CCC(C)C)C(=O)NC(=O)NC1=O
inactive: [1] | [2] | [10] | [4] | [5] | [7] | [8] | [6] | [9]

CCN1CCN(C(=O)Cc2ccc(Nc3ncc(F)c(Nc4ccc(C(=O)Nc5ccccc5Cl)cc4)n3)cc2)CC1
active: [1] 5.9 µM | [3] 19.3 µM | [10] 8.33 µM | [4] 4.32 µM | [5] 13.2 µM | [7] 9.35 µM | [6] 23.5 µM | [9] 18.7 µM
inactive: [8]

COc1cc([C@@H]2c3cc4c(cc3[C@@H](O)C3COC(=O)C32)OCO4)cc(OC)c1O (stereo partly specified)
inactive: [10] | [7] | [6]
active: [1] 6.62 µM | [2] 0.0132 µM | [4] 0.0343 µM

CC(C)[C@]12O[C@@H]1[C@@H]1O[C@]13[C@]1(O[C@H]1C[C@@H]1C4=C(CC[C@@]13C)C(=O)OC4)[C@H]2O
inactive: [1] | [2] | [8] | [6]
active: [3] 0.001 µM | [4] 0.001 µM | [5] 0.001 µM | [9] 52.6 µM

CC(O)CN1CCN(CC(=O)[O-])CCN(CC(=O)[O-])CCN(CC(=O)[O-])CC1.[Gd+3] (stereo unspecified)
inactive: [1] | [3] | [10] | [4] | [5] | [7] | [8] | [6] | [9]

CCNC(=O)C[C@@H]1N=C(c2ccc(Cl)cc2)c2cc(OC)ccc2-n2c(C)nnc21
active: [1] 1.05 µM | [2] 2.35 µM | [4] 1.53 µM | [5] 1.18 µM | [7] 0.469 µM | [9] 5.9 µM
inactive: [8]

O=c1[nH]c2ccccc2n1C1CCN(Cc2ccc(-c3[nH]c4cc5ncnc5cc4nc3-c3ccccc3)cc2)CC1
inactive: [8]
active: [1] 20.9 µM | [2] 14.8 µM | [4] 1.72 µM

CCCCC(CC)COC(=O)c1ccccc1C(=O)OCC(CC)CCCC (stereo unspecified)
inactive: [1] | [3] | [10] | [4] | [5] | [7] | [8] | [6] | [9]

C[C@@H]1CC[C@@]2(OC1)O[C@H]1C[C@H]3[C@@H]4CC=C5C[C@@H](O[C@@H]6O[C@H](CO)[C@@H](O[C@@H]7O[C@@H](C)[C@H](O)[C@@H](O)[C@@H]7O)[C@H](O)[C@@H]6O[C@@H]6O[C@@H](C)[C@H](O)[C@@H](O)[C@@H]6O)CC[C@]5(C)[C@@H]4CC[C@]3(C)[C@@H]1[C@H]2C
inactive: [8]
active: [1] 5.9 µM | [3] 6.85 µM | [4] 4.32 µM | [5] 5.9 µM | [7] 2.96 µM | [6] 11.8 µM | [9] 14.8 µM

CC(C)NCC(O)c1ccc([N+](=O)[O-])cc1 (stereo unspecified)
inactive: [2] | [3] | [10] | [4] | [5] | [7] | [8] | [6] | [9]

C#C[C@]1(O)C=C[C@@H]2[C@@H]3CCC4=CC(=O)CC[C@@H]4[C@H]3CC[C@@]21CC
inactive: [10] | [4] | [5] | [7] | [8] | [6] | [9]
active: [1] 8.33 µM

CCC(=O)O[C@@H]1C=C2CCC3C(CCC4(C)C3CC[C@@H]4OC(=O)CC)C2CC1 (stereo partly specified)
inactive: [2] | [3] | [10] | [4] | [5] | [7] | [8] | [6] | [9]

CCCCCC[C@H]1C(=O)O[C@H](C)[C@H](NC(=O)c2cccc(NC=O)c2O)C(=O)O[C@@H](C)[C@@H]1OC(=O)CC(C)C
active: [1] 23.5 µM | [3] 0.122 µM | [4] 0.0611 µM
inactive: [8]

Nc1c(Cl)c(Cl)c(Cl)c(Cl)c1Cl
inactive: [2] | [3] | [10] | [4] | [5] | [7] | [6] | [9]

CCCCCCCCc1ccc(O)cc1
inactive: [1] | [10] | [5] | [7] | [8] | [6] | [9]
active: [4] 25.4 µM

CC=C(C)C(=O)O[C@H]1C(C)=C2[C@@H]3OC(=O)[C@@](C)(O)[C@@]3(O)[C@@H](OC(=O)CCC)C[C@](C)(OC(C)=O)[C@@H]2[C@@H]1OC(=O)CCCCCCC
active: [1] 0.0662 µM | [3] 0.0485 µM | [4] 0.0172 µM | [5] 0.0209 µM | [7] 0.118 µM | [6] 1.32 µM | [9] 0.209 µM

O=c1[nH]c2ccc(Cl)cc2c(N[C@@H]2CN3CCC2CC3)c1-c1nc2ccccc2[nH]1
active: [1] 0.526 µM | [3] 15.3 µM | [4] 0.109 µM | [5] 5.9 µM | [7] 0.235 µM | [8] 16.6 µM | [9] 14.8 µM
inactive: [6]

CC(=O)[O][Hg][c]1ccccc1
active: [1] 1.19 µM | [3] 3.47 µM | [4] 4.9 µM | [5] 0.944 µM | [7] 2.66 µM | [6] 2.66 µM | [9] 1.06 µM
